# In the library only some 9.2% were active in any assay of this set; here they are far more common.
# ELG1 genotox = qHTS screen for small molecules that induce genotoxicity in human embryonic kidney (HEK293T) cells expressing luciferase-tagged ELG1 | 1.3% of 330,000 active | HEK293T ELG1-luciferase reporter, luminescence, 16 h | Potency, µM (top dose mostly 46 µM), for inactives: top-dose activity change, positive = activation, usual class: activators; further: % of control where 0% means no effect; nearly all actives have a fitted effect of over 60% in size
#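 Screening used a luciferase reporter fused to human ELG1 in HEK293T cells. Luminescence was read on a CCD plate imager after 16 hr exposure and 30 min ONE-Glo incubation.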
# NPC1 prom act = qHTS Assay for NPC1 Promoter Activators. Huh7 NPC1 promoter luciferase reporter, 24 h. Potency, µM (doses to about 9.22 µM), without a hit: at the top dose activation, hits mostly activators. 2.4% of 320,000 active. AID 485313, 2010; further: % of control where 0% means no effect; nearly all actives have a fitted effect of over 60% in size
#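 Readout is luciferase luminescence, reflecting NPC1 promoter activation in stably transfected Huh7 cells after 24 h compound exposure at 37 °C in reduced-serum medium with 10% FBS.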
# SMN2 splice up = qHTS Assay for Enhancers of SMN2 Splice Variant Expression | AID 1458, 2008 | 2.8% of 210,000 active | Potency, µM (highest dose often 46.1 µM), for inactives: top-dose activity change, positive = activation, usual class: activators | HEK293 SMN2-luciferase splicing reporter, luminescence, 30-36 h; further: % of control where 0% means no effect; nearly all actives have a fitted effect of over 55% in size
#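 HEK293 cells carry an SMN2 […]–luciferase reporter in which exon 7 inclusion puts luciferase in frame. Cells were plated 10-12 h before compound addition, then incubated 30-36 h at 37C. ONE-Glo luminescence was read; sodium butyrate at 4.5 mM final served as control.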
# ELG1 repair inh = qHTS screen for small molecules that inhibit ELG1-dependent DNA repair in human embryonic kidney (HEK293T) cells expressing luciferase-tagged ELG1; HEK293T ELG1-luciferase reporter, luminescence, 16 h; DNA damage induced by 5-fluorouridine; Potency, µM (titrated, usually from 46.1 µM), for the others: top-dose activity change, negative = inhibition, actives largely listed as inhibitors; 2.3% of 330,000 active; AID 504467, 2011; further: on the % scale 0 is the no-effect control and ±100 the full control effect; nearly all actives have a fitted effect of over 55% in size
#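 Luminescence from the luciferase reporter, measured 30 min after ONE-Glo reagent at room temperature, was the read-out. Beforehand, 2,000 cells per well were exposed for 16 hr at 37 °C to 5-fluorouridine together with compound or vehicle.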
# Rab9 prom act = qHTS Assay for Rab9 Promoter Activators | AID 485297, 2010 | 2.8% of 320,000 active | Huh7 Rab9 promoter-luciferase reporter, luminescence, 24 h | Potency, µM (highest dose often 9.22 µM), without a hit: top-dose activation, negative = inhibition, most hits filed as activators; further: % of control where 0% means no effect; nearly all actives have a fitted effect of over 60% in size
#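 Promoter activation is measured as luciferase luminescence in Huh7 cells stably transfected with a Rab9 promoter–luciferase construct, following 24 h compound exposure at 37 °C and 10 min reagent incubation at ambient temperature.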
# FLuc counter = qHTS profiling assay for firefly luciferase inhibitor/activator using purifed enzyme and Km concentrations of substrates (counterscreen for miR-21 project); Potency, µM (series often up to 57.5 µM), inactives show at the top dose activity change, negative = inhibition, hits mostly inhibitors; 6.9% of 360,000 active; purified FLuc, Km substrates, luminescence inhibition; Luciferin 4-monooxygenase (Photinus pyralis), P08659; AID 588342, 2011;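 further: plate controls were vehicle for no effect and reference inhibitor for full effect; nearly all actives have a fitted effect of over 55% in size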
# Target sequence (P08659 whole entry, looked up): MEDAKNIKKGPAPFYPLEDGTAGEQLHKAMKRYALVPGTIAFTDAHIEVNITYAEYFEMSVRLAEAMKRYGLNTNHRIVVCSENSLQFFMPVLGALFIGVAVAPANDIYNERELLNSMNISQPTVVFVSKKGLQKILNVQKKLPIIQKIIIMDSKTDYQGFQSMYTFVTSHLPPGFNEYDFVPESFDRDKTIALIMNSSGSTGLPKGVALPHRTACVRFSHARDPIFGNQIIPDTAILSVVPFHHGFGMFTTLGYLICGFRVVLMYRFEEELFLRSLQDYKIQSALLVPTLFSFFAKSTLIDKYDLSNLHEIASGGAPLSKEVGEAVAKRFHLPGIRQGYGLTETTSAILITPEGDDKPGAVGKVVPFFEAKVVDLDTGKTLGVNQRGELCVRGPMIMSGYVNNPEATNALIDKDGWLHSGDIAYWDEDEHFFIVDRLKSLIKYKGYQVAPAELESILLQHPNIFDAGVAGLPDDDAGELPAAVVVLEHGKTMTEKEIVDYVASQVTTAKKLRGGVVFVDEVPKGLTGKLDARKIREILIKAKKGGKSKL
#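 Purified P. pyralis luciferase (10nM final) with 10uM D-luciferin and 10uM ATP (Km levels) in 50mM Tris acetate pH 7.5, 10mM Mg acetate, 0.01% Tween-20, 0.05% BSA; qHTS 6-point titration, ~60 µM downward; luminescence read.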
# * = called active by the depositor; ? = inconclusive; nt = not tested or not shown; [ ] = dose if it differs, or a comment. The call rests on the fitted dose curve; in most records, active means well fitted curve in the direction sought with a large enough effect; inconclusive means small, poorly fitted or top-dose-only effect, or another doubt; inactive means no such curve, though single readings can be large; an effect the other way counts as inactive or inconclusive. Potency means the concentration at half of the fitted maximal effect.
SMILES,ELG1 genotox,NPC1 prom act,SMN2 splice up,ELG1 repair inh,Rab9 prom act,FLuc counter
CCOc1ccccc1Nc1nnc(SCC(=O)Nc2cccc(S(=O)(=O)NC3=NCCCCC3)c2)s1,-9.3%,-5.9%,-42.6%,18.4µM*,-9.2%,-15.1%
Cc1cc(OCc2cc(C(=O)NC(C)c3c(C)nn(C)c3C)no2)cc(C)c1Cl (stereo not given),?,2.51µM*,nt,?,2.24µM*,6.75µM*
CN(c1ccccc1)S(=O)(=O)c1cccc(NS(=O)(=O)c2ccc(/C=C/C(=O)O)cc2)c1,-0.2%,-2.6%,12.9%,9.5%,-0.9%,?
O=C(COc1ccc(Cl)cc1Cl)N1CCNC1=O,4.7%,3.0%,nt,?,-6.6%,-12.3%
O=C(/C=C/c1c[nH]c2ccccc12)c1ccccc1,16.4µM*,3.16µM*,10µM*,?,3.55µM*,5.36µM*
CCCN1C(=O)S/C(=C\c2ccc(N3CCOCC3)o2)C1=O,?,22.0%,-23.3%,?,?,?
CC(C)c1ccc2oc(-c3cccc(NC(=O)c4ccc5c(c4)OCCO5)c3)nc2c1,nt,nt,-3.5%,nt,nt,2.13µM*
Cc1ccccc1C(=O)OCc1nnc(-c2ccc(Cl)cc2)o1,8.3%,-1.0%,10.7%,?,20.6%,19µM*
CCN1C(C(=O)c2ccccc2)=C(OC(=O)c2ccc(OC)cc2)c2ccccc2S1(=O)=O,nt,nt,-21.9%,nt,nt,-0.5%
CC1CCN(S(=O)(=O)c2ccc3c(c2)N(CC(=O)Nc2ccc(F)c(Cl)c2)C(=O)CO3)CC1,nt,nt,nt,nt,nt,-1.6%
COc1cccc2cc(C(=O)NCc3ccc(F)cc3)c(=N)oc12,6.0%,-0.1%,nt,23.4%,-2.3%,8.49µM*
O=C(CCCC(=O)Nc1cccc(Br)c1)N/N=C/c1cc([N+](=O)[O-])ccc1O,12.2%,-7.0%,nt,14.6µM*,-2.2%,-8.3%
O=C(O)CC(CC(=O)Nc1ccc(-n2ccc(C(F)(F)F)n2)cc1)c1ccccc1 (stereo not given),2.5%,1.7%,nt,-2.1%,-2.6%,3.2%
CC(C)Cc1ccc(/C=C/C(=O)N2CCCCC2)cc1,14.0%,2.51µM*,11.2µM*,?,0.891µM*,7.57µM*
COc1cc(/C=C/c2ccc3c([N+](=O)[O-])cccc3n2)ccc1OCC(=O)O,1.5%,2.7%,nt,13.6%,-0.3%,3.38µM*
CCc1cccc2c(C(=O)COC(=O)c3ccccc3)c[nH]c12,?,?,26.3%,?,?,2.39µM*
COc1ccc2nc(N3CCCC3)c(C#N)cc2c1,?,20.9%,-22.4%,?,25.9%,10.7µM*
O=C(COC(=O)c1cc[n+]([O-])cc1)Nc1ccc([N+](=O)[O-])cc1Cl,2.9%,-16.9%,1.4%,1.1%,8.5%,1.0%
COc1ccc(/C=C2/SC(=S)N(CCCC(=O)Nc3ccccc3C(=O)O)C2=O)cc1,-14.2%,-19.5%,nt,-1.8%,-8.4%,26.9µM*
CCCc1nnc(NC(=O)c2cc(=O)c3cc(Cl)ccc3o2)s1,nt,nt,0.0%,nt,nt,?
O=C(Nc1ccc2oc(-c3ccc4ccccc4c3)nc2c1)c1ccc2c(c1)OCCO2,7.2%,?,-35.4%,?,?,-1.5%
NNc1nnc2c3cc(F)ccc3n(CCc3ccccc3)c2n1,-6.8%,-0.4%,nt,11.6µM*,-1.5%,-3.9%
O=C(CCCN1C(=O)/C(=C/c2cccs2)SC1=S)Nc1ccc(O)c(C(=O)O)c1,0.0%,-0.7%,nt,6.5%,-3.2%,?
COC(=O)c1ccc(COc2cccc3c2CCN(Cc2cccc(C)c2)C3=O)o1,4.9%,-9.7%,-54.6%,?,-7.8%,2.7%
CCOc1ccc(CCNC(=O)COC(=O)c2ccc(OC)c(OC)c2OC)cc1OCC,-4.3%,-7.8%,-0.5%,9.2µM*,-2.7%,0.6%
SMILES,ELG1 genotox,NPC1 prom act,SMN2 splice up,ELG1 repair inh,Rab9 prom act,FLuc counter
Cc1ccc(NC(=O)N2CCc3ccccc32)cc1,?,0.708µM*,1.26µM*,?,0.631µM*,0.536µM*
CCOC(=O)C(C(=O)Nc1cccc(C)c1)C1CCCCC1 (stereo not given),2.6%,-3.4%,-0.6%,-5.3%,-4.6%,1.3%
CCOc1ccc2nc(SCC(=O)Nc3cccc(S(=O)(=O)NC4=NCCCCC4)c3)[nH]c2c1,-5.3%,0.2%,4.2%,?,-5.9%,21.3µM*
Cc1ccc2scc(N3CCc4ccccc4C3)c(=O)c2c1,nt,nt,nt,nt,nt,4.78µM*
Cc1nn(-c2ccccc2)c(N)c1-c1ccccc1,15.1%,?,12.6µM*,?,3.16µM*,13.5µM*
Cc1ccc(C(=O)NC2CCN(C(=O)Nc3ccccc3)CC2)cc1,-0.6%,-2.2%,nt,13.9%,0.2%,2.5%
CCN(CC(=O)NC1CCS(=O)(=O)C1)S(=O)(=O)c1ccc(Cl)cc1C(F)(F)F (stereo not given),1.1%,1.6%,nt,?,3.1%,-1.4%
COc1ccc(C(=O)NNC(=O)C2CCCN(C3CC(=O)N(c4ccccc4)C3=O)C2)cc1 (stereo not given),-3.1%,-3.8%,nt,18.3%,-0.9%,2.8%
Cc1ccn2cc(C(=O)NCc3ccco3)nc2c1,11.3%,6.5%,15.1%,?,13.7%,-12.0%
CC(C)NC(=O)N1CC[C@@]2(CCCN(S(=O)(=O)c3ccccc3)C2)C1,nt,nt,-2.7%,nt,nt,nt
COc1ccc(/C=C/C(=O)Nn2cnnc2)cc1,1.8%,-4.0%,56.7%,20.1%,-6.7%,15.1µM*
CCOc1ccc(-c2ccc(SCC(=O)Nc3nnc(CC)s3)nn2)cc1,?,?,11.2µM*,?,?,0.601µM*
CC(=O)Nc1ccc(N/C(=N\S(=O)(=O)c2ccccc2)c2ccccc2)cc1,-1.9%,-1.0%,nt,-16.3%,9.2%,2.3%
COc1ccccc1Nc1nc(-c2cccs2)cs1,?,13.0%,11.2µM*,?,?,4.78µM*
COc1ccc(CCNC(=O)NCc2noc3ccc(C)cc23)c(OC)c1,nt,nt,nt,nt,nt,-10.1%
Cc1ccc(-n2ncc3c(N(CCO)Cc4ccccc4)ncnc32)cc1,nt,nt,nt,nt,nt,10.7µM*
Cc1ccc(/C=C/C(=O)NCc2cccs2)cc1,?,25.4%,11.2µM*,?,6.2%,10.7µM*
CC(C)c1ccc(NC(=O)COC(=O)[C@@H]2CCCN2C(=O)c2cccs2)cc1,7.8%,nt,nt,?,nt,nt
CC(C)c1ccc(C(C)NC(=O)C2CCCC2)cc1 (stereo not given),1.0%,-5.9%,nt,3.2%,0.5%,3.3%

# Screens (PubChem BioAssay)
